HPGD inh: blocks human HPGD enzyme activity; P15428; purified HPGD, NADH fluorescence kinetic, PGE2 substrate; Potency, µM, for inactives: at the highest dose activity change, negative = inhibition, usual class: inhibitors; hit rate 4.3% among 150,000; AID 894; also: % is scaled to controls: 0 for no effect and ±100 for the full control effect
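20 nM HPGD preincubated 15 min at room temperature with compound in 50 mM Tris-HCl pH 8, 0.01% Tween 20. Started with 1 mM NAD+ and 30 uM prostaglandin E2; NADH fluorescence (360/450 nm) read 5 times over 30-s intervals, last minus first.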
HTT ATP protect: Huntington cell model cytoprotection by ATP luminescence; PC12 HTT-Q103 induced, cytoprotection, ATP luminescence, 40 h; Potency, µM (series often up to 56.4 µM), for inactives: cytoprotection (ATP increase), most hits filed as activators; hit rate 0.14% among 230,000; AID 1471; active = well fitted curve in the direction sought with a large enough effect; inconclusive = small, poorly fitted or top-dose-only effect, or another doubt; inactive = no such curve, though single readings can be large; an effect the other way counts as inactive or inconclusive; also: % of control where 0% means no effect; nearly all actives have a fitted effect of over 45% in size
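Huntington model: PC12 line, ecdysone-inducible HTTQ103 exon1–GFP, tebufenozide 100 nM. Test articles in a dose series. Endpoint luminescence from cellular ATP.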
ALDH1A1 block: blocks purified human ALDH1A1 activity; P00352; Purified ALDH1A1, NADH fluorescence, propionaldehyde substrate; Potency, µM (highest dose often 75.3 µM), for the others: top-dose activity, negative = inhibition, most hits filed as inhibitors; hit rate 7.3% among 220,000;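 also: plate controls were no enzyme wells and a reference inhibitor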
JMJD2E inh: blocks human JMJD2E demethylase activity; JMJD2E catalytic domain, FDH-coupled NADH fluorescence (FDH is formaldehyde dehydrogenase); hit rate 1.6% among 230,000; Potency, µM (series often up to 57.1 µM), for inactives: at the top dose activity change, negative = inhibition, actives largely listed as inhibitors; AID 2147;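 also: 0% = wells with enzyme and -100% = buffer wells without enzyme; nearly all actives have a fitted effect of over 50% in size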
Target sequence (B2RXH2 1-337 limits assumed): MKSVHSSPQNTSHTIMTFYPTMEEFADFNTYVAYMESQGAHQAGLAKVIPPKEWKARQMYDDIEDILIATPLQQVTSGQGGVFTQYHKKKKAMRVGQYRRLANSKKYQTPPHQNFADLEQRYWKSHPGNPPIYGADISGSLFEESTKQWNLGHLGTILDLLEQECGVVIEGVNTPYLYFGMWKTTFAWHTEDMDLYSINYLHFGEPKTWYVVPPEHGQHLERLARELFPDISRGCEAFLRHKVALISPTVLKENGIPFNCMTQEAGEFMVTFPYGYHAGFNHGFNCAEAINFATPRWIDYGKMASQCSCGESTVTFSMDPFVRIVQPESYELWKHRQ
Lamin A splicing: modulators of lamin A splicing; HeLa LMNA splicing GFP/RFP minigene ratio, 48 h; Potency, µM (series often up to 46.1 µM), for inactives: at the highest dose ratio change, negative = inhibition, hits mostly inhibitors; hit rate 0.01% among 200,000; AID 1487; active = well fitted inhibition curve with a large enough effect in the signal ratio, with a control signal flat, not every such curve was filed as active; inconclusive = small, poorly fitted or top-dose-only effect, or effect the other way, or a change in a side signal; the % refers to the signal ratio; also: % is scaled to controls: 0 for no effect and ±100 for the full control effect
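S3 HeLa stable clones carrying a lamin A-EGFP splicing minigene plus DsRed2 were seeded at 600 cells/well in Opti-MEM with 2% FBS, pin-dosed and incubated 48 h at 37°C. Acumen cytometry (488 nm) gave the GFP/RFP total-intensity ratio.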
HTT aggregate: reduces HttQ103-GFP aggregates in PC12 cells; PC12 HttQ103-GFP aggregates, Acumen cytometry, 40 h; Potency, µM (top dose mostly 46.1 µM), inactives show top-dose activity change, negative = inhibition, usual class: inhibitors; hit rate 1.1% among 220,000; AID 1688; active = well fitted curve in the direction sought with a large enough effect; inconclusive = small, poorly fitted or top-dose-only effect, or another doubt; inactive = no such curve, though single readings can be large; an effect the other way counts as inactive or inconclusive; also: % is scaled to controls: 0 for no effect and ±100 for the full control effect; nearly all actives have a fitted effect of over 60% in size
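Quantitative HTS on tebufenozide-induced (100 nM) PC12 cells stably expressing polyQ103 Huntingtin exon 1–GFP. Reduction of bright GFP aggregates, detected by laser scanning cytometry after lysis, identified actives across the titration.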
* = called active by the depositor; [ ] = another dose, or the depositor's remark. Most compounds without a hit are left out; they make up all but 9.2% or so of the library. Unless noted, calls follow the shape of the dose curve; as a rule, active = well fitted inhibition curve with a large enough effect (not every such curve was filed as active); inconclusive = small, poorly fitted or top-dose-only effect, or another doubt; inactive = no such curve, though single readings can be large or run the other way. Potency is read from the fitted curve at half-maximal effect.

`O=C(c1ccc(-c2ccc([N+](=O)[O-])cc2)o1)N1CCCCC1` gave HPGD inh 7.1µM*, HTT ATP protect -17%[10 µM], ALDH1A1 block 11µM*, JMJD2E inh -15%, Lamin A splicing inconclusive and HTT aggregate -1%.
`O=C(c1[nH]o[n+](=O)c1C(=O)c1csc2ccccc12)c1csc2ccccc12` gave HTT ATP protect -44%[10 µM].
Cc1cccc(-c2nc3ccccc3c(=O)n2NC(=S)N(C)C)c1 was read as HPGD inh 16µM*, HTT ATP protect 9%[10 µM], ALDH1A1 block 8.9µM*, JMJD2E inh -7%, Lamin A splicing -4% and HTT aggregate 17%.
`COC1CC2CCC(C)[C@](O)(O2)C(=O)C(=O)N2CCCCC2C(=O)OC(C(C)CC2CCC(O)C(OC)C2)CC(=O)C(C)/C=C(/C)C(O)C(OC)C(=O)C(C)CC(C)C=CC=C/C=C\1C` (stereo not given in full) gave HTT ATP protect -35% and HTT aggregate -2%.
For CCOC(=O)C(CS)NCCN[C@@H](CS)C(=O)OCC (stereo not given in full) the results were HTT ATP protect 2% and HTT aggregate 17%.
Screening CC(C)c1nc2n(n1)C1(CCCCC1)[C@@H]1CCCC[C@@H]1N2 returned Lamin A splicing -7%[46 µM].
Oc1ccccc1C(Sc1nc2ccccc2s1)Sc1nc2ccccc2s1 was read as HPGD inh 4µM*, HTT ATP protect -5%[10 µM] and ALDH1A1 block 0.71µM*.
For Cc1cc(NS(=O)(=O)c2ccc(NC(=O)c3cc(-c4cccnc4)nc4ccc(Cl)cc34)cc2)no1 the results were HPGD inh 14µM*, HTT ATP protect -25%, ALDH1A1 block -5%, JMJD2E inh 2%, Lamin A splicing 1% and HTT aggregate 10%.
Screening CN(C)c1ccc(/C=C2\C(=N)N3C(=NC2=O)Sc2cc(S(C)(=O)=O)ccc23)cc1 returned HTT ATP protect -19%[10 µM], JMJD2E inh -9% and HTT aggregate 11%[9.22 µM].
`COC(=O)C/C=C/[C@@H](C)[C@@H](/C=N/OCC[C@@H]1C=C[C@H](OC(C)=O)[C@@H](COC(C)=O)O1)NS(=O)(=O)c1ccc(C)cc1` gave HPGD inh inconclusive, ALDH1A1 block inconclusive, JMJD2E inh -4%, Lamin A splicing -5% and HTT aggregate 1%.
`CC(O)CNC12CC3CC(CC(C3)C1)C2` (stereo not given) gave HTT ATP protect -21%, ALDH1A1 block 1%, JMJD2E inh 6% and HTT aggregate -13%.
Screening COc1ccccc1CNC(=O)C1COc2ccccc2O1 (stereo not given) returned HPGD inh 16µM*, HTT ATP protect 1%, ALDH1A1 block 4%, JMJD2E inh 0%, Lamin A splicing -10% and HTT aggregate -23%.
COC(=O)C/C=C1\c2ccccc2[C@H](OC)[C@H]1C was read as HTT ATP protect 0%[10 µM] and ALDH1A1 block 7%[13.5 µM].
Screening O=C(Nc1ccc2cn[nH]c2c1)c1c(Cl)cccc1Cl returned HPGD inh 22µM*, HTT ATP protect 8%[10 µM], ALDH1A1 block -2%, JMJD2E inh -4%, Lamin A splicing -11% and HTT aggregate -15%.
`Cc1[nH]n(-c2ncc(-c3ccc(Cl)cc3)s2)c(=O)c1C(c1ccc(Cl)cc1)C(C#N)C#N` (stereo not given) gave HPGD inh 10µM*, HTT ATP protect -8%[10 µM], ALDH1A1 block inconclusive, JMJD2E inh inconclusive, Lamin A splicing inconclusive and HTT aggregate inconclusive.
`COc1cccc(NC(=O)NC2(C(F)(F)F)Oc3ccccc3O2)c1` gave HPGD inh -27%, HTT ATP protect -21%[10 µM], ALDH1A1 block 35µM*, JMJD2E inh 5%, Lamin A splicing inconclusive and HTT aggregate 24%.
